The source of these data is PubChem BioAssay AID2599 (Sanford-Burnham Center for Chemical Genomics, 2010).

Screen size: about 330,000 compounds; about 5,800 (1.8%) were called active. The entries come from a sample that favours actives as a whole. Values without a mark were called inactive.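 How the source made its calls: active means inhibition above about 50% at the single tested dose (limit read from the data); inactive means the rest.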

Chain of Sentrin-specific protease 6 (Homo sapiens) (Q9GZR1 628-1112 limits assumed): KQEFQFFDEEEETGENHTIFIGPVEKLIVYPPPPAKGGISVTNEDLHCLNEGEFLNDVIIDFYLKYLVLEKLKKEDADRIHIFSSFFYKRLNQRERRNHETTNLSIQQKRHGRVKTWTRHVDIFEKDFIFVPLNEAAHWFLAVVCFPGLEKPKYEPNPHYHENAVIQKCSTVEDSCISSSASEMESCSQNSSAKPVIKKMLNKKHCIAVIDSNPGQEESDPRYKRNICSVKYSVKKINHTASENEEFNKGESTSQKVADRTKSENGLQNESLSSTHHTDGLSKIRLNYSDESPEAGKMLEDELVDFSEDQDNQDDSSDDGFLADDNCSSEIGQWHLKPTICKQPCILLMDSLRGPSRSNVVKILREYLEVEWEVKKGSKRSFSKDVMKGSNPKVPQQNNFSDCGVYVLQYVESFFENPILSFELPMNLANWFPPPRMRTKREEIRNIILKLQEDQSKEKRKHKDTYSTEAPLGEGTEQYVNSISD

The assay addresses Sentrin-specific protease 6 (Homo sapiens) (UniProt Q9GZR1). Briefly: inhibition of human SENP6 catalytic domain – biochemical, luminescence, uHTS, primary screen (AID 2599).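 Further: plate controls were DMSO wells with enzyme for no effect and DMSO wells lacking enzyme for full effect.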 To be noted: Recombinant SENP6 catalytic domain, aminoluciferin luminescence; at 10 µM; active compounds read high.
Turning to `CCOC(=O)c1c(N)n(Cc2ccccc2)c2nc3ccccc3nc12`, the inhibition (as a rule, the drop in the measured response relative to a control, in per cent) was 29.7%.

In the case of `O=[N+]([O-])c1cnc2ccc3ccccc3c2c1`, the inhibition was -4.31%.

Turning to `O=c1[nH]c(=O)n(-c2ccc(F)cc2)c(O)c1C=NCCN1CCCCC1`, the inhibition was -0.13%.

In the case of `O=C(NC(=S)N1C[C@H]2C[C@H](C1)c1cccc(=O)n1C2)c1ccc(F)cc1`, the inhibition was 0.817%.

In the case of `Cc1cc2ccccn2c1C(C[N+](=O)[O-])c1c(F)cccc1Cl` (stereo not given), the inhibition was -24.7%.

For `C/C(=N/O)c1ccc2ccc3ccccc3c2c1`, the inhibition is 53.8% (active).

For the molecule `CCCCCCCCCCCCn1ccc(=N)cc1`, the inhibition was -35.7%.

`CC[N+](CC)(CC)CCCCCCCCCC[N+](CC)(CC)CC`: the inhibition is -14.6%.

As to `COc1ccc(NC(=O)N2CCC3(CC2)OCCO3)c(OC)c1`, the inhibition was -19.7%.

On to `C/C(CCc1c[nH]c2ccccc12)=N\O`, for which the inhibition was -0.527%.

Turning to `CCOC(=O)c1c(N)n(CCN2CCOCC2)c2nc3ccccc3nc12`, the inhibition is -28.7%.

With `O=C(Nc1cccc2ccccc12)N1CCC2(CC1)OCCO2`, the inhibition is 63.7% (active).

Turning to `COc1cc(Cn2c(N)c(C(=O)NCc3ccco3)c3nc4ccccc4nc32)cc(OC)c1OC`, the inhibition is 83.6% (active).

As for `CC(=O)N1CN2CN(C(C)=O)CC(C(=O)c3ccc(Br)cc3)(C2)C1`, the inhibition is -9.66%.

Consider `O=C(c1cc(-c2ccncc2)nc2ccccc12)N1CCC2(CC1)OCCO2`, for which the inhibition was 5.91%.
